# In the supplement of paper PMC8728848:
# Many of the other results were omitted from the sample, so the strongest signals are more common in it than they were.
# What was measured:
# Assay in all cases: glycan array binding signal (z-score within array); higher = stronger binding
# Conditions in all cases: glycan notation: IUPAC condensed, linker removed
# [1] = biological target: Gal(b1-4)GlcNAc(b1-3)Gal(b1-4)GlcNAc(b1-3)Gal(b1-4)GlcNAc(b1-3)Gal(b1-4)GlcNAc(b1-3)Gal(b1-4)GlcNAc(b1-2)Man(a1-3)[Gal(b1-4)GlcNAc(b1-3)Gal(b1-4)GlcNAc(b1-3)Gal(b1-4)GlcNAc(b1-3)Gal(b1-4)GlcNAc(b1-3)Gal(b1-4)GlcNAc(b1-2)Man(a1-6)]Man(b1-4)GlcNAc(b1-4)GlcNAc
# Outline: (§1)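 From the Consortium for Functional Glycomics database, 3228 arrays were curated, keeping only those whose protein sequence was available. Binding is given as a within-array Z-score averaged across arrays sharing a protein sequence and across linkers. Negative Z-scores can be read as non-binding.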
# [2] = biological target: Gal(b1-4)GlcNAc(b1-3)Gal(b1-4)GlcNAc(b1-3)Gal(b1-4)GlcNAc(b1-3)Gal(b1-4)GlcNAc(b1-3)Gal(b1-4)GlcNAc(b1-2)Man(a1-3)[Gal(b1-4)GlcNAc(b1-3)Gal(b1-4)GlcNAc(b1-3)Gal(b1-4)GlcNAc(b1-3)Gal(b1-4)GlcNAc(b1-3)Gal(b1-4)GlcNAc(b1-2)Man(a1-6)]Man(b1-4)GlcNAc(b1-4)[Fuc(a1-6)]GlcNAc
# Outline: as §1
# [3] = biological target: Gal(b1-4)GlcNAc(b1-3)Gal(b1-4)GlcNAc(b1-3)[Gal(b1-4)GlcNAc(b1-3)Gal(b1-4)GlcNAc(b1-6)]GalNAc
# Outline: as §1
# [4] = biological target: Gal3S(b1-3)GlcNAc
# Outline: as §1
# [5] = biological target: Gal3S6S(b1-4)GlcNAc6S
# Outline: as §1
# [6] = biological target: Gal6P(b1-4)GlcNAc
# Outline: as §1
# [7] = biological target: GalNAc(b1-3)Gal(a1-6)Gal(b1-4)Glc
# Outline: as §1
# [8] = biological target: GalNAc(b1-4)GlcNAc(b1-2)Man
# Outline: as §1
# [9] = biological target: GalNAc3S(b1-4)[Fuc(a1-3)]GlcNAc
# Outline: as §1
# [10] = biological target: GlcA(b1-3)GlcNAc
# Outline: as §1
# [11] = biological target: GlcNAc(b1-2)Man(a1-3)[GlcNAc(b1-2)Man(a1-6)]Man(b1-4)GlcNAc(b1-4)GlcNAc
# Outline: as §1
# [12] = biological target: GlcNAc(b1-2)[GlcNAc(b1-4)]Man(a1-3)[GlcNAc(b1-4)][GlcNAc(b1-2)[GlcNAc(b1-6)]Man(a1-6)]Man(b1-4)GlcNAc(b1-4)[Fuc(a1-6)]GlcNAc
# Outline: as §1
# [13] = biological target: GlcNAc(b1-3)Gal(b1-3)GalNAc
# Outline: as §1
# [14] = biological target: GlcNAc(b1-3)Gal(b1-4)Glc
# Outline: as §1
# [15] = biological target: GlcNAc(b1-3)Gal(b1-4)GlcNAc
# Outline: as §1
# [16] = biological target: GlcNAc(b1-3)Gal(b1-4)GlcNAc(b1-3)Gal(b1-4)GlcNAc(b1-3)Gal(b1-4)GlcNAc(b1-2)Man(a1-3)[GlcNAc(b1-3)Gal(b1-4)GlcNAc(b1-3)Gal(b1-4)GlcNAc(b1-3)Gal(b1-4)GlcNAc(b1-2)Man(a1-6)]Man(b1-4)GlcNAc(b1-4)[Fuc(a1-6)]GlcNAc
# Outline: as §1
# [17] = biological target: GlcNAc(b1-3)Gal(b1-4)GlcNAc(b1-6)[GlcNAc(b1-3)Gal(b1-3)]GalNAc
# Outline: as §1
# [18] = biological target: Man(a1-2)Man(a1-3)[Man(a1-6)]Man(a1-6)[Man(a1-2)Man(a1-3)]Man(b1-4)GlcNAc(b1-4)GlcNAc
# Outline: as §1
# [19] = biological target: Man(b1-4)GlcNAc
# Outline: as §1
# [20] = biological target: Neu5Ac(a2-3)Gal(b1-3)GalNAc6S
# Outline: as §1
# [21] = biological target: Neu5Ac(a2-3)Gal(b1-3)GlcNAc6S
# Outline: as §1
# [22] = biological target: Neu5Ac(a2-3)Gal(b1-3)[Fuc(a1-4)]GlcNAc(b1-3)Gal(b1-4)[Fuc(a1-3)]GlcNAc
# Outline: as §1
# [23] = biological target: Neu5Ac(a2-3)Gal(b1-4)GlcNAc(b1-2)[Neu5Ac(a2-3)Gal(b1-4)GlcNAc(b1-4)]Man(a1-3)[GlcNAc(b1-4)][Neu5Ac(a2-3)Gal(b1-4)GlcNAc(b1-2)[Neu5Ac(a2-3)Gal(b1-4)GlcNAc(b1-6)]Man(a1-6)]Man(b1-4)GlcNAc(b1-4)GlcNAc
# Outline: as §1
# [24] = biological target: Neu5Ac(a2-3)Gal(b1-4)GlcNAc(b1-6)[Gal(b1-3)]GalNAc
# Outline: as §1
# [25] = biological target: Neu5Ac(a2-3)Gal(b1-4)[Fuc(a1-3)]GlcNAc(b1-3)Gal(b1-4)GlcNAc
# Outline: as §1
# [26] = biological target: Neu5Ac(a2-3)GalNAc
# Outline: as §1
# [27] = biological target: Neu5Ac(a2-6)Gal(b1-4)GlcNAc(b1-2)Man(a1-6)Man(b1-4)GlcNAc(b1-4)GlcNAc
# Outline: as §1
# [28] = biological target: Neu5Ac(a2-6)Gal(b1-4)GlcNAc(b1-3)Gal(b1-4)[Fuc(a1-3)]GlcNAc(b1-3)Gal(b1-4)[Fuc(a1-3)]GlcNAc
# Outline: as §1
# [29] = biological target: Neu5Ac(a2-8)Neu5Ac
# Outline: as §1
# [30] = biological target: Neu5Gc(a2-3)Gal(b1-3)GlcNAc
# Outline: as §1
# [31] = biological target: Neu5Gc(a2-8)Neu5Gc(a2-6)Gal(b1-4)GlcNAc
# Outline: as §1
binder,measurement,setting,value
Mermaid1 (Stilbonema majum) (protein) MGSSHHHHHHSSGLVPRGSHMAASGWLRSPQGTVVKLYRRSLSWSKADEFCKDVDGRLVVDRTADMHLFLIKNVLKEKKSRVWVGLRRTAPHSRTWIWSDGTRQNEDDLDANLWLRDEPNDAAGEEECALFMYSPWEKAWGLNDYLCRGGCRSYQFICEKWIR,glycan array binding signal (z-score),[1],0.715
same,glycan array binding signal (z-score),[2],-0.28
same,glycan array binding signal (z-score),[3],-0.17
same,glycan array binding signal (z-score),[4],0.37
same,glycan array binding signal (z-score),[5],-0.524
same,glycan array binding signal (z-score),[6],-0.911
same,glycan array binding signal (z-score),[7],-0.59
same,glycan array binding signal (z-score),[8],3.48
same,glycan array binding signal (z-score),[9],0.714
same,glycan array binding signal (z-score),[10],-0.379
same,glycan array binding signal (z-score),[11],-0.645
same,glycan array binding signal (z-score),[12],-0.663
same,glycan array binding signal (z-score),[13],-0.864
same,glycan array binding signal (z-score),[14],0.313
same,glycan array binding signal (z-score),[15],-0.029
same,glycan array binding signal (z-score),[16],0.762
same,glycan array binding signal (z-score),[17],-0.841
same,glycan array binding signal (z-score),[18],-0.285
same,glycan array binding signal (z-score),[19],8.49
same,glycan array binding signal (z-score),[20],0.152
same,glycan array binding signal (z-score),[21],0.494
same,glycan array binding signal (z-score),[22],2.98
same,glycan array binding signal (z-score),[23],-0.428
same,glycan array binding signal (z-score),[24],5.42
same,glycan array binding signal (z-score),[25],-0.359
same,glycan array binding signal (z-score),[26],-0.535
same,glycan array binding signal (z-score),[27],-0.437
same,glycan array binding signal (z-score),[28],-0.822
same,glycan array binding signal (z-score),[29],-0.351
same,glycan array binding signal (z-score),[30],-0.396
same,glycan array binding signal (z-score),[31],0.03
